Assay results published in PubChem BioAssay AID950 (NMMLSC, 2007).
Hit rate of the full screen: of about 190,000 compounds, about 120 (0.063%) were called active. Cut-off read from the data, not from the text of the source: active = inhibition above about 40%; inconclusive = no clear call, values can overlap the other calls; inactive = below that. What follows is part of a selection rich in actives, with near analogues and random picks from the rest.

What follows are molecules tested against Apoptosis regulator Bcl-2 (Homo sapiens) (UniProt P10415) (assay: Bcl-2 and Bim peptide interaction disruptors – biochemical, multiplexed, human Bcl-2 family, primary screen (AID 950;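 note: 0% = no compound wells with probe peptide and 100% = reference peptide inhibitor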)). Settings: Bead-based flow cytometry, Bim peptide-Bcl-2 binding; at 10 µM; stronger effect = higher value.
Sequence of Apoptosis regulator Bcl-2 (Homo sapiens) (P10415 whole entry, looked up): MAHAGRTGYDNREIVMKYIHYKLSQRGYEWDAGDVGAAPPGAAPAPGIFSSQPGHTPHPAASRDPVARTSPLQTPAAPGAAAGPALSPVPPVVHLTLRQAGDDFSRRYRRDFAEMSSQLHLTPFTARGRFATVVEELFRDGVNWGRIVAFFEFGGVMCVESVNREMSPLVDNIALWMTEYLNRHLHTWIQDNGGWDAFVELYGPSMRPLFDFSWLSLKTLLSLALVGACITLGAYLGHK
In the case of `O=C(CC1CCCCC1)NCc1ccco1`, the inhibition is reported as -4% (inactive).
`Cc1cc(C)cc(N(CC(=O)NCCSCc2ccco2)S(C)(=O)=O)c1` was tested, and the inhibition was -7% (inactive).
With `C/C(=N\NC(=O)c1cccnc1)c1ccc(-n2ccnc2)cc1` the inhibition was -4% (inactive).
With `CC(=O)N1CC(C)c2scc(C)[n+]2-c2ccccc21` (stereo not drawn) the inhibition was 2% (inactive).
In the case of `COc1ccc(N(CC(=O)Nc2ccc(C)cc2C)S(=O)(=O)c2ccccc2[N+](=O)[O-])c(OC)c1`, the inhibition is reported as -1% (inactive).
In the case of `Nc1nc(SCC(=O)N2CCN(S(=O)(=O)c3ccc(Cl)cc3)CC2)n[nH]1`, the inhibition is reported as -1% (inactive).
`COc1cccc(NC(=O)COC(=O)CCOc2ccccc2OC)c1` was tested, and the inhibition was -2% (inactive).
For `O=C(O)CCCCCNc1ncnc2ccc(Br)cc12`, the inhibition was 3% (inactive).
In the case of `CS(=O)(=O)N(Cc1ccccc1Cl)c1ccc(C(=O)NCc2cccnc2)cc1`, the inhibition is reported as -4% (inactive).
`Cn1cc(Cl)c(C(=O)NNC(=S)Nc2cccc(Cl)c2)n1` was tested, and the inhibition was 0% (inactive).
In the case of `COc1ccc(CN2CN(C3CCCC3)CSC2=S)cc1`, the inhibition is reported as -4% (inactive).
In the case of `O=C(NCc1ccccc1)C1=C[C@@H](C2CCCCC2)C[C@@H](OCc2ccc(CO)cc2)O1`, the inhibition is reported as -1% (inactive).
With `CCN(CC)CCOC(=O)c1ccc(NC(=O)CNC(=O)c2ccccc2)cc1` the inhibition was -4% (inactive).
In the case of `Cc1ccc(NC(=O)Nc2cccc(C(F)(F)F)c2)nc1`, the inhibition is reported as 0% (inactive).
In the case of `CN1CCN(CC(=O)Nc2cccc([N+](=O)[O-])c2)CC1`, the inhibition is reported as -1% (inactive).
`O=C(O)Cc1ccc(NCc2ccccc2Cl)cc1` was tested, and the inhibition was -3% (inactive).
For `COc1ccc(C(CCN(Cc2ccc(OC)c(OC)c2)C(=O)CCl)c2ccccc2)cc1` (stereo not drawn), the inhibition was -6% (inactive).
`N#CCC(=O)N/N=C/c1ccc(SCC(=O)Nc2ccccc2)o1` was tested, and the inhibition was -1% (inactive).
With `CCO[C@@H]1OC(C(=O)NCc2nc3ccccc3[nH]2)=C[C@H](C2CCCCC2)[C@H]1CCCO` the inhibition was -2% (inactive).
`O=C(NN1C(=O)C2C3C=CC(C3)C2C1=O)c1ccco1` (stereo not drawn) was tested, and the inhibition was -4% (inactive).
`COCCOC(=O)c1c(C)oc2cc(Br)c(OCC(N)=O)cc12` was tested, and the inhibition was 0% (inactive).
In the case of `COCCCNCCOCCOc1ccc(Cl)cc1Br`, the inhibition is reported as 1% (inactive).
`C=CCc1ccccc1OCC(=O)N/N=C/c1ccccc1OCC` was tested, and the inhibition was -4% (inactive).
With `CN(c1ccccc1)c1nc(N)c([N+](=O)[O-])c(NCc2ccco2)n1` the inhibition was -2% (inactive).
In the case of `CCOC(=O)N1CCN(Cc2nc(Cc3cccc(C(F)(F)F)c3)no2)CC1`, the inhibition is reported as -6% (inactive).
In the case of `COCCN(C(=S)Nc1ccccc1OC)C1CCN(C(C)C)CC1`, the inhibition is reported as -1% (inactive).
`CCOc1ccc(-c2ccc(SCC(=O)N3CCOCC3)nn2)cc1` was tested, and the inhibition was -3% (inactive).
For `COC(=O)c1ccc(-n2cnc3ccccc32)nc1`, the inhibition was -4% (inactive).
`Cc1cc(Cl)c(S(=O)(=O)Nc2ccc3c(c2)OCCO3)cc1OCC(N)=O` was tested, and the inhibition was -1% (inactive).
For `O=C(N/N=C/c1ccccn1)c1ccc(S(=O)(=O)N2CCCCCC2)cc1`, the inhibition was 0% (inactive).
With `O=C(Nc1cccc(F)c1)N1C2CCC1CC(O)(c1cccnc1)C2` (stereo not drawn) the inhibition was 0% (inactive).
For `O=C(CN1CCN(c2ncccn2)CC1)Nc1ccccc1C(F)(F)F`, the inhibition was -2% (inactive).
For `COc1ccccc1-n1ccnc1SCC(=O)NC(C)(C)C`, the inhibition was -11% (inactive).
With `CCOc1ccccc1/C=N/NC(=O)CNC(=O)COc1ccccc1` the inhibition was 79% (active).
With `COc1ccc2cc(-c3[nH]ncc3CNCCn3nc(C)cc3C)ccc2c1` the inhibition was -2% (inactive).
`COc1cc([N+](=O)[O-])ccc1NC(=S)N1CCN(c2ccccn2)CC1` was tested, and the inhibition was 0% (inactive).
With `S=C(NCc1ccco1)Nc1ccc2c(c1)OCCO2` the inhibition was -1% (inactive).
In the case of `COc1ccc(C(=O)C2CCCN(Cc3cccn3-c3ccccn3)C2)c(C)c1` (stereo not drawn), the inhibition is reported as 0% (inactive).
For `CCOn1c(=O)c(=O)n(O)c2ccccc21`, the inhibition was -1% (inactive).
In the case of `CCOCCCn1c(NN)nc2ccccc2c1=O`, the inhibition is reported as -5% (inactive).
With `CC12CN(NC(=O)c3ccc(Cl)cc3)C3(C#N)CC1CCC23C` (stereo not drawn) the inhibition was 0% (inactive).
In the case of `COC(=O)c1c(NC(=O)CCCC(=O)O)sc2c1CCCCC2`, the inhibition is reported as -3% (inactive).
With `CCC1CCCCN1S(=O)(=O)Cc1ccccc1Cl` (stereo not drawn) the inhibition was 1% (inactive).
In the case of `CCCNS(=O)(=O)c1ccc(CCC(=O)N2CCCC2)cc1`, the inhibition is reported as -5% (inactive).
In the case of `COc1cc(NC(=O)c2ccccc2NS(=O)(=O)c2ccc(Cl)s2)cc(OC)c1`, the inhibition is reported as 12% (inactive).
`Cc1cccc(NC(=S)NCc2ccc3[nH]c4c(c3c2)CCCC4)c1` was tested, and the inhibition was 2% (inactive).
For `Cc1ccc(OC(=O)CCC(=O)Nc2ccc(Br)cc2)cc1`, the inhibition was 0% (inactive).
In the case of `CCN1CCc2nc(NC(=O)c3cc(F)c(F)cc3Cl)sc2C1`, the inhibition is reported as -5% (inactive).
`C=CS(=O)c1sc(Cl)c(N2CCOCC2)c1[N+](=O)[O-]` (stereo not drawn) was tested, and the inhibition was 14% (inactive).
In the case of `CNC(=O)c1[nH]cnc1C(=O)N[C@@H](CC(C)C)C(=O)OCc1ccccc1`, the inhibition is reported as -3% (inactive).
In the case of `Cc1ccc(/C=N/NC(=O)CNC(=O)COc2ccccc2)o1`, the inhibition is reported as -10% (inactive).
`CC(Sc1nnnn1C1CCCCC1)C(=O)O` (stereo not drawn) was tested, and the inhibition was -2% (inactive).
`COc1cc2nc(CN(C)Cc3ccc(F)cc3)[nH]c(=O)c2cc1OC` was tested, and the inhibition was 14% (inactive).
In the case of `CC(=O)Nc1ccc(OC(=O)COc2ccc(Br)cc2)cc1`, the inhibition is reported as 0% (inactive).
`CCN(CC(=O)NCc1cccs1)C(=O)c1ccccc1F` was tested, and the inhibition was 1% (inactive).
For `Fc1cccc(Cc2noc(CN3CCN(c4cnccn4)CC3)n2)c1`, the inhibition was 0% (inactive).
With `Cc1cccc(-n2c(SCC(N)=O)nc3c(c2=O)C2(CCCCC2)Cc2ccccc2-3)c1` the inhibition was 1% (inactive).
In the case of `CC1COc2ccccc2N1S(=O)(=O)c1ccccc1` (stereo not drawn), the inhibition is reported as -1% (inactive).
`CCOC(=O)C1CCN(C(=O)C2(NC(=O)Nc3cccc(F)c3)CCCCC2)CC1` was tested, and the inhibition was -2% (inactive).
In the case of `CCn1c(=O)cc(SCC(=O)NCCC2=CCCCC2)c2ccccc21`, the inhibition is reported as 8% (inactive).
With `CC(NC(=S)Nc1ccccc1)C1COc2ccccc2O1` (stereo not drawn) the inhibition was -6% (inactive).
For `COc1ccc(NC(=S)NCc2cccs2)c(OC)c1`, the inhibition was -4% (inactive).
For `O=C(CSc1ccc(C(F)(F)F)cc1[N+](=O)[O-])NCCOc1ccccc1`, the inhibition was -7% (inactive).
